# PubChem BioAssay (NCI)
# Several values for one entry are separate records, joined by “and”; a condition that tells them apart may be missing. Equal values may be shown once. Compounds without any hit were thinned out: in the full panel of roughly 83,000, 20% have a hit.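 Negative percent growth values reflect cell death: -40 means 40% of the cells present at the start died, and -100 means all died.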 Activity calls are given as the source filed them. Rule for the calls: active = growth percent below 10; inactive = the rest.
# Experiments:
# Experiment in all cases: NCI-60 one-dose screen, 48 h (100 = growth as untreated, 0 = no growth, -100 = all killed)
# Conditions in all cases: 10 µM unless noted
# HCT-15 colon = system: HCT-15 colon
# HT29 colon = system: HT29 colon
# SNB-75 CNS = system: SNB-75 CNS
# SNB-19 CNS = system: SNB-19 CNS
# U251 CNS = system: U251 CNS
# PC-3 prostate = system: PC-3 prostate
# SK-MEL-5 melanoma = system: SK-MEL-5 melanoma
# UACC-62 melanoma = system: UACC-62 melanoma
# LOX IMVI melanoma = system: LOX IMVI melanoma
# SK-MEL-28 melanoma = system: SK-MEL-28 melanoma
SMILES,growth (HCT-15 colon),growth (HT29 colon),growth (SNB-75 CNS),growth (SNB-19 CNS),growth (U251 CNS),growth (PC-3 prostate),growth (SK-MEL-5 melanoma),growth (UACC-62 melanoma),growth (LOX IMVI melanoma),growth (SK-MEL-28 melanoma)
CCOC(=O)c1cc2c(n1Cc1cc(OC)cc(OC)c1Br)-c1nc(NC(C)=O)sc1CCC2,83% (inactive),63.3% (inactive),65.7% (inactive),83.9% (inactive),63.3% (inactive),22.1% (inactive),82.1% (inactive),67.3% (inactive),80.3% (inactive),98.6% (inactive)
O=C1OCC2=C1C(c1cccc(C(F)(F)F)c1)c1cc3c(cc1N2CCO)CCC3 (stereo not given),6.24% (active),1.24% (active),46% (inactive),23% (inactive),12.4% (inactive),21.7% (inactive),0.201% (active),41.7% (inactive),16.5% (inactive),52.8% (inactive)
C=C(CN1CC=CCC1)[C@@H]1CC[C@]2(COC(C)=O)CC[C@]3(C)[C@H](CC[C@@H]4[C@@]5(C)CC[C@H](O)C(C)(C)[C@@H]5CC[C@]43C)[C@@H]12,101% (inactive),79.7% (inactive),98.9% (inactive),97.1% (inactive),92.8% (inactive),79.6% (inactive),99.3% (inactive),92.3% (inactive),100% (inactive),105% (inactive)
Cc1ccc(C(=O)N(CCCN)[C@@H](c2nc3cc(Cl)ccc3c(=O)n2Cc2ccccc2)C(C)C)cc1,-50% (active),0.611% (active),-18.7% (active),5.11% (active),-65% (active),16.4% (inactive),-94.2% (active),-79.6% (active),-90% (active),-31% (active)
C=C1C(=O)O[C@H]2[C@H]1CC/C(COC(=O)NCc1ccc(Cn3c(=O)sn(CCCI)c3=O)cc1)=C\CC[C@@]1(C)O[C@@H]21,26.9% (inactive),-46.1% (active),71.7% (inactive),96.2% (inactive),50.9% (inactive),49.2% (inactive),91.9% (inactive),15.6% (inactive),-24.5% (active),4.93% (active)
COC(=O)c1nc(-c2ccccc2)oc1S(=O)(=O)N(C)CCO,42.5% (inactive),35.7% (inactive),95.5% (inactive),92.3% (inactive),82.7% (inactive),63.2% (inactive),96% (inactive),77.2% (inactive),71.6% (inactive),69.8% (inactive)
CN1CCN(CCNC(=O)c2cccc(CN3c4cccc5c4C(=Cc4cccnc43)N(C)C5=O)c2)CC1,10.7% (inactive),17.7% (inactive),-11.2% (active),42.9% (inactive),48.2% (inactive),39.6% (inactive),12.9% (inactive),17.3% (inactive),8.25% (active),67.8% (inactive)
CCOC(=O)N(O)c1ccc(/C=C/c2ccccc2)cc1,69.8% (inactive) and 72.3% (inactive),66.8% (inactive) and 53.7% (inactive),93.6% (inactive) and 96.4% (inactive),91.2% (inactive) and 74.5% (inactive),54.6% (inactive) and 58.1% (inactive),55% (inactive) and 67.5% (inactive),66.2% (inactive) and 57.1% (inactive),29.4% (inactive) and -29.2% (active),60.2% (inactive) and 58.5% (inactive),103% (inactive) and 108% (inactive)
O=C(NNC(=S)Nc1ccccc1)c1ccncc1,101% (inactive),99.6% (inactive),102% (inactive),110% (inactive),105% (inactive),90.1% (inactive),109% (inactive),109% (inactive),101% (inactive),115% (inactive)
C=C(C)[C@@H]1CC[C@]2(C(=O)O)CC[C@]3(C)[C@H](CC[C@@H]4[C@@]5(C)CCC(N)C(C)(C)[C@@H]5CC[C@]43C)[C@@H]12 (stereo not given in full),29.4% (inactive),-13.6% (active),95.8% (inactive),28.1% (inactive),5.5% (active),66.5% (inactive),61% (inactive),-51.7% (active),-51.1% (active),-70.2% (active)
CN1C(=O)N(C)C2(c3ccccc3)N(CC(=O)Nc3ccccc3O)C(=O)NC12c1ccccc1 (stereo not given),103% (inactive),111% (inactive),74.3% (inactive),100% (inactive),105% (inactive),90.3% (inactive),101% (inactive),91% (inactive),96.8% (inactive),123% (inactive)
N#CC(Cc1cccc2ccccc12)c1cc2ccccc2[nH]1 (stereo not given),88% (inactive),95.7% (inactive),88.3% (inactive),98.2% (inactive),92.3% (inactive),74.8% (inactive),95.6% (inactive),70% (inactive),90.9% (inactive),102% (inactive)
Clc1ccc(CNc2ccc3nc(CCC4CCCCC4)[nH]c3c2)cc1,9.61% (active),4.9% (active),77.2% (inactive),71.1% (inactive),43.8% (inactive),46.7% (inactive),0.653% (active),67.4% (inactive),72% (inactive),42% (inactive)
COc1cc(/C=C2/C=C(c3ccc(C(C)(C)C)cc3)N(CCc3ccc(S(N)(=O)=O)cc3)C2=O)cc(OC)c1OC,30.3% (inactive),8.93% (active),65.9% (inactive),69% (inactive),41.7% (inactive),8.07% (active),32.1% (inactive),59% (inactive),42.2% (inactive),61.9% (inactive)
Nc1ccc(-c2ccc(N)c(Br)c2)cc1Br,29.3% (inactive),32% (inactive),29.8% (inactive),52.4% (inactive),45.6% (inactive),57.4% (inactive),45.8% (inactive),33.5% (inactive),40.3% (inactive),58.4% (inactive)
COc1ccc2c(c1)oc1c(C)c3c(c(C)c12)C(=O)N(Nc1ccccc1)C3=O,105% (inactive),106% (inactive),94.5% (inactive),99% (inactive),108% (inactive),109% (inactive),100% (inactive),98.5% (inactive),100% (inactive),95.3% (inactive)
COc1cc(-c2nn(-c3cccc(NC(=O)CCN4CCN(C)CC4)c3)cc2-c2ccncc2)ccc1Cl,21.2% (inactive),-17.4% (active),-5.41% (active),44% (inactive),21.5% (inactive),14% (inactive),8.48% (active),28.2% (inactive),-16% (active),16.9% (inactive)
N#Cc1cc(-c2ccnc(Nc3ccc(NC(=O)CCl)cc3)n2)ccc1N1CCCC1,-45.7% (active),-56.9% (active),-17.5% (active),5.98% (active),-33.1% (active),8.3% (active),-96% (active),-71.3% (active),-84.8% (active),-52.4% (active)
Cc1c(C(=O)OCCCCOC(=O)c2c(C)n(C)c3scc[n+]23)[n+]2ccsc2n1C,106% (inactive),107% (inactive),80.5% (inactive),101% (inactive),103% (inactive),92.3% (inactive),142% (inactive),95.7% (inactive),102% (inactive),104% (inactive)
CCN(CC)CCOc1ccccc1C,107% (inactive),101% (inactive),98.6% (inactive),104% (inactive),108% (inactive),97.3% (inactive),102% (inactive),101% (inactive),104% (inactive),98.3% (inactive)
N#C/C(=C\c1ccc(Br)cc1)n1nnc2c(F)cccc21,1.57% (active),-0.198% (active),18.8% (inactive),15% (inactive),-19.5% (active),4.26% (active),-12.1% (active),-37.5% (active),-69.1% (active),-3.74% (active)
COc1ccc(/C(C)=C(\c2ccc(OCCN3CCOCC3)cc2)c2ccc(OC(=O)C3CCCCC3)cc2)cc1,102% (inactive),102% (inactive),110% (inactive),107% (inactive),103% (inactive),104% (inactive),110% (inactive),110% (inactive),102% (inactive),106% (inactive)
CCCCCC#CC1OC23CCCCC2C(C#N)(C(=N)O3)C1(C#N)C#N (stereo not given),102% (inactive),88% (inactive),88.5% (inactive),95% (inactive),96.4% (inactive),81% (inactive),96.7% (inactive),83.1% (inactive),89.7% (inactive),109% (inactive)
